The record followed here is PubChem BioAssay AID1422 (Emory University Molecular Libraries Screening Center, 2008).

Screen size: about 260,000 compounds; about 1,300 (0.5%) were called active.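 Rule for the calls: active = percent inhibition above 40 after rounding to a whole number; inactive = the rest.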 The full list was thinned out, with actives kept by preference.

Chain of Prostaglandin E2 receptor EP2 subtype (Homo sapiens) (P43116 whole entry, looked up): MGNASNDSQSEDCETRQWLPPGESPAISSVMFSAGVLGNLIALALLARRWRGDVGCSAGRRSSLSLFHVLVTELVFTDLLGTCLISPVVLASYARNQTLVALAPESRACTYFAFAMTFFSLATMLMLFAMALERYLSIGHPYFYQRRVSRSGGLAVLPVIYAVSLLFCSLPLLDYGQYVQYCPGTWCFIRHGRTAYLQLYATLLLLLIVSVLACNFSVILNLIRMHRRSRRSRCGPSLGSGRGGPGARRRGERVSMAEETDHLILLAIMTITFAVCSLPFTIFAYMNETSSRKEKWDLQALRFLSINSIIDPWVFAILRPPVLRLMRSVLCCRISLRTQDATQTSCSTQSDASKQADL

This test addresses Prostaglandin E2 receptor EP2 subtype (Homo sapiens) (UniProt P43116). In words: blockers of PGE2-driven EP2 cAMP signalling – TR-FRET cAMP, C6 glioma cells, primary screen (AID 1422).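 Note: rat C6 glioma host cells with rolipram phosphodiesterase inhibitor present; the protocol text gives 20 µM as final concentration.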 The settings on record: C6 glioma cells expressing human EP2, cAMP TR-FRET, at 25 µM, active compounds read high; cells stimulated with saturating PGE2 unless noted.
For the molecule `O=C1C[C@@H]2OCC=C3CN4CC[C@]56c7ccccc7N1[C@H]5[C@H]2[C@H]3C[C@H]46` (tested in a mixture with another compound), the inhibition was 43.4% (active).
Regarding `C=C1C2CC[C@@]3(C)[C@H](c4ccoc4)OC(=O)C[C@]13O[C@H]1CC(=O)C(C)(C)[C@H](C(OC(C)=O)C(=O)OC)[C@@]21C` (stereo not given in full), the inhibition is 14.4% (inactive).
Next, `CC(=O)O[C@H]1CC[C@@]2(C)[C@@H](CC[C@H]3[C@H]2CC(=O)[C@]2(C)[C@@H]3C[C@@H](N3CC3)[C@H]2C(C)=O)C1`: 44% (active); `CC(=O)O[C@H]1CC[C@@]2(C)C(=CCC3C2CC[C@]2(C)C(=O)CCC32)C1` (stereo not given in full): 13.5% [setting not given] (inactive).
The result for `c1ccc2[nH]c(C3CCNCC3)nc2c1` reads 6.74% (inactive); that for `Cc1nc(-c2ccc(F)cc2)c(CC(=O)N(CCN(C)C)C2CCCCC2)s1`, 2.82% (inactive).
For the molecule `Cc1ccc(C(C)N2CCNCC2)c(C)c1` (stereo not given), the inhibition was 5.45% (inactive).
The result for `C=CCc1cc(CN2C3CCC2CC(O)(c2nccn2C)C3)cc(OC)c1O` (stereo not given) reads 10.4% (inactive).
Take `CC[C@@](O)(C(=O)O)c1cc2n(c(=O)c1CO)Cc1cc3ccccc3nc1-2`: the inhibition is 47.7% (active).
The result for `COc1ccccc1CN(CCN(C)C)C(=O)Cc1nn(C)c(=O)c2ccccc12` reads 8.64% (inactive).
For `Fc1ccc2c(c1)nnn2C1CCN(Cc2nnnn2C2CCCC2)CC1`, the inhibition is 8.46% (inactive).
On to `CCn1cc(C(=O)c2ccco2)c2ccccc21`, for which the inhibition was 1.27% (inactive).
As to `COc1ccc(C2=NCC(=O)N(Cc3cccnc3)c3sc4c(c32)CCCC4)cc1`, the inhibition was 7.58% (inactive).
Turning to `COc1cc([C@@H]2c3cc4c(cc3[C@H](OC(C)=O)[C@H]3COC(=O)[C@H]23)OCO4)cc(OC)c1OC`, the inhibition is 14.4% (inactive).
Take `COc1cc(CN2C3CCC2CC(O)(c2ccccc2F)C3)ccc1OC(C)C` (stereo not given): the inhibition was 6.07% (inactive).
